According to PubChem BioAssay AID1159606 (Sanford-Burnham Center for Chemical Genomics, 2016):
Hit rate of the full screen: of about 360,000 compounds, about 7,300 (2%) were called active. Rule as the data show it: active = inhibition above about 50%; inactive = the rest. Only a selection was taken, and actives are over-represented in it overall.

Test: inhibitors of TWEAK-Fn14 signaling, primary screen, luciferase reporter cells, uHTS (AID 1159606)
Conditions: TWEAK-stimulated Fn14 reporter cells, luciferase luminescence, 8 h; at 10 µM; hits give high values

inhibition, active:
COc1ccc(-c2nc(-c3ccccc3)no2)c(OC)c1 96.2%, Cc1ccc(Cn2nnc3c(=O)[nH]c(C4CCN(S(=O)(=O)/C=C/c5ccccc5)CC4)nc32)cc1 50.3%, Cc1nc2cc(NC(=O)Nc3cccc(F)c3)ccc2n1C 81.1%, COc1cccc2sc(Nc3nc(C)c(C(C)=O)s3)nc12 94.3%, O=C1c2ccccc2C(=O)N1CCC#Cc1ccc2cc(C3(O)CCCCC3)oc(=O)c2c1 71.2%, COc1ccc2c(c1)C=CC1(O2)N(CCO)c2ccccc2C1(C)C (configuration not stated) 86.2%, O=C(CNC(=O)OCc1ccccc1)Oc1cc2oc(=O)cc(-c3ccccc3)c2cc1Cl 66.8%, CN(C)S(=O)(=O)N1CCC(Oc2cccc(C(=O)NCCCC3CCCC3)c2)CC1 57.2%, O=C(c1ccco1)N1CCN(C(=O)C2CCCN(S(=O)(=O)c3cccc4nsnc34)C2)CC1 (configuration not stated) 62.4%, Cc1cc(SCC(=O)c2ccccc2)nc(SCC(=O)c2ccccc2)n1 53.9%, N#Cc1cccc(NC(=O)COC(=O)c2ccccc2C(=O)c2ccc(Cl)c([N+](=O)[O-])c2)c1 99.5%, COc1ccc(/C=C/C(=O)c2ccc(NS(=O)(=O)c3ccc(C)cc3)cc2)cc1O 60.9%

inhibition, inactive:
COc1ccc(-c2cc3nc(NCCOc4ccccc4)ccn3n2)cc1 5.16%, CCOC(=O)C1CCCCN1Cc1ccc(OC)c(OC)c1OC (configuration not stated) -2.28%, Cc1ccc([C@H]2C[C@H](O)[C@@H](n3cc(COC(=O)c4ccccc4)nn3)CN2C(=O)C2CCCCC2)cc1 21%, CCOC(=O)[C@]12CCC=C1N(Cc1ccco1)C(=O)[C@H](CC(=O)N1CCSCC1)C2 13.3%, Cc1ccc(CNC(=O)c2ccc3c(c2)S(=O)(=O)c2ccccc2C3=O)cc1 -18%, Cc1csc(NC(=O)CSc2ccc(-c3ccc(F)cc3)nn2)n1 -0.16%, Cc1ccc(CN(CC(=O)NCC2CCCO2)S(=O)(=O)c2ccc(C)cc2)cc1 (configuration not stated) 5.7%, COCCCn1cc(CN2CC(N(C)C)CS2(=O)=O)nn1 (configuration not stated) 20.9%, CCCc1ccc(S(=O)(=O)N2CCN(C(=O)c3cc(C)on3)CC2)cc1 23.6%, COc1cc(C(=O)Nn2c(O)c(C3=c4ccccc4=NC3=O)sc2=S)ccc1O 4.56%, CCOC(=O)c1cc2cc(OC)ccc2n1C1CCN(C)CC1 -7.56%, COc1cc2[nH]c(=S)n(Cc3ccc(F)cc3)c(=O)c2cc1OC -27%, COc1ccc(CN2C(=O)C(CC(=O)NCCN3CCOCC3)CC(C(=O)N(C(C)C)C(C)C)=C2C)cc1 (configuration not stated) 14.2%, O=C(Nc1ccccn1)C1CCN(S(=O)(=O)c2ccc3c(c2)OCCO3)CC1 -16%, COc1ccc(NC(=O)C2C3CCC(O3)C2C(=O)O)cc1OC (configuration not stated) 2.27%, NC(=O)C1CC(=O)N(c2ccc(OCC(=O)NCc3ccccc3)cc2)C1 (configuration not stated) 32.7%, Cc1ccc2c(Cl)c(C(=O)NCCCn3ccnc3)sc2c1 -11.3%, CC(=O)c1ccc(NC(=O)c2ccc3c(Cl)c4c(nc3c2)CCCC4)cc1 40.1%, O=C(COc1ccc(S(=O)(=O)NCCc2ccccc2)cc1)N1CCCC1 11.6%, O=C(Cn1cnc2ccccc2c1=O)NCC1COc2ccccc2O1 (configuration not stated) 9.26%, CC(C)CC(=O)N1CCN(Cc2ccccc2Br)CC1 -11.1%, O=C(CSc1cccc[n+]1[O-])c1ccc(-c2ccccc2)cc1 2.59%, O=C(NC1CCCC1)C1c2ccccc2OCC(=O)N1CC(F)(F)F (configuration not stated) 1.42%, CC(=O)Nc1ccc(S(=O)(=O)N2CCCC2C(=O)O)cc1 (configuration not stated) 0.16%, CCOc1ccc(NC(=O)C2CCCN(C(=O)Nc3ccccc3)C2)cc1 (configuration not stated) -2.21%, Cc1nn(-c2ccccc2)c(=O)c2noc(C)c12 2.03%, COc1cccc(-n2c(=S)[nH]c3c(oc4ccccc43)c2=O)c1 22.3%, C#Cc1cc(N2CCN(C(=O)c3ccoc3)CC2)n2nc(-c3cccc(Cl)c3)cc2n1 -13.9%, CC1CC(=S)Nc2ccccc2N1Cc1ccccc1 (configuration not stated) 13.5%, CSc1ccc(Cl)c(C(=O)OCC(=O)N2CC(C)OC(C)C2)c1 (configuration not stated) 3.56%, O=C(CCc1ccc(S(=O)(=O)NC2CCCCC2)cc1)NCc1ccccc1 1.8%, CCN1CCN(c2sc(S(C)(=O)=O)nc2S(=O)(=O)c2ccc(Cl)cc2)CC1 31.6%, Cc1ccc(-c2cc(=O)[nH]c(NCc3ccccc3)n2)cc1 9.23%, O=C(OC1CCOC1=O)c1cccc(S(=O)(=O)Nc2ccc(F)cc2)c1 (configuration not stated) 2.12%, C#CCNC(=O)C1=C[C@@H](c2ccccc2)[C@H](CCCO)[C@@H](OCC)O1 4.59%, O=C(Cn1nnc2ccccc2c1=O)Nc1cc(C(F)(F)F)ccc1N1CCOCC1 1.74%, C=CCSc1nnc2c(n1)-c1cccc3cccc-2c13 -43.7%, O=C(Nc1c(Br)cc2c(c1Br)Cc1cc([N+](=O)[O-])ccc1-2)C(Cl)Cl -30.1%, CSC1=NN(c2ccccc2)CN(c2ccccc2)N1C 11.5%, CCCCN(C(=O)C1=NN(c2cc(C)ccc2C)C(=O)CC1)c1c(N)n(CCC)c(=O)[nH]c1=O 4.67%, NS(=O)(=O)c1ccc(NC(=O)COC(=O)c2ccco2)cc1 -4.93%, C#Cc1ccc([C@@H]2C=C(C(=O)O)O[C@H](OCCCCO)C2)cc1 -4.22%, CCCCN1Cc2c(nc3cc(-c4ccccc4)[nH]n3c2=O)C1=O 1.25%, CC1(C)C2CC[C@]3(C)C(CC=C4[C@@H]5C[C@@](C)(CO)CC[C@]5(C(=O)O)CC[C@]43C)[C@@]2(C)CC[C@@H]1O (some centres not stated) -12.1%, CC(=O)Nc1cc(-c2ccccc2N(C)C)cn2c(-c3ccc(F)c(Cl)c3)cnc12 -9.86%, CN1CCN(C(=O)CCc2ncc(C(F)(F)F)cc2Cl)CC1 -4.72%, CCOC(=O)CN(C)S(=O)(=O)c1ccc(-c2cc(C(=O)OC)sc2C(F)(F)F)cc1 0.95%, Cc1nc(SCC(=O)c2ccccc2)c([N+](=O)[O-])[nH]1 9.51%, COc1cc(C(O)c2nc(-c3cccc(C(=O)O)c3)cs2)ccc1F (configuration not stated) -19.5%, CC(OC(=O)c1ccc2ccccc2n1)C(=O)c1ccccc1 (configuration not stated) -11.2%
